From PubChem BioAssay
The list is not random: actives were taken first. Their share in the collection is about 2.2%.
aSyn yeast inh: rescues yeast growth from alpha-synuclein toxicity | Yeast expressing alpha-synuclein, growth rescue, BacTiter-Glo, 24 h | Potency, µM (doses to about 46.1 µM), actives largely listed as activators | 370,000 tested, 0.14% active; further: nearly all actives have a fitted effect of over 65% in size
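Rescue of yeast growth: cells expressing toxic alpha-synuclein, induced in galactose at OD600 0.02, incubated with compound 24 h at 30 C. ATP luminescence quantified growth; inhibitors of toxicity appear as activators.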
FUS suppressor: suppressors of FUS proteinopathy in yeast; S. cerevisiae FUS-expressing, growth rescue, OD600, 24 h; Potency, µM (doses to about 76.6 µM), hits mostly activators; 390,000 tested, 0.24% active; AID 1347120; further: nearly all actives have a fitted effect of over 55% in size
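Toxicity suppression screen in FUS-yeast. Cells induced with 2% galactose, starting OD 0.005, treated 24hr at 30C with compounds at multiple final concentrations; growth by OD600.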
TDP43 rescue: TDP-43 toxicity inhibition in yeast; TDP-43 expressing yeast growth rescue, BacTiter-Glo, 24 h; Potency, µM (series often up to 46.1 µM), usual class: activators; 410,000 tested, 1.8% active; further: nearly all actives have a fitted effect of over 50% in size
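Luminescence from BacTiter-Glo reports growth of TDP-43-expressing yeast after 24 hr at 30 deg C with compound. Cells were raffinose-pregrown to mid-log, then seeded in galactose medium at OD600=0.02.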
Mito fusion yeast: mitochondrial division inhibition or fusion activation | S. cerevisiae fusion-defective mutant growth rescue, CellTiterGlo 48 h | Potency, µM (highest dose often 46.1 µM), actives largely listed as activators | 320,000 tested, 0.23% active; further: nearly all actives have a fitted effect of over 45% in size
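S. cerevisiae fusion-defective temperature-sensitive mutants (e.g. fzo1-1, mgm1-5) grown 48 h at 37C in YPEG (ethanol/glycerol non-fermentable) medium with 23 nl compound per well; growth rescue read as CellTiterGlo luminescence.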
Abeta yeast res: restores growth of yeast expressing A-beta42 peptide; yeast expressing A-beta42, growth rescue, OD600, 48 h; response scale: 0% DMSO, 100% iron-clioquinol control; Potency, µM (highest dose often 46.1 µM), actives largely listed as activators; 410,000 tested, 0.063% active; further: nearly all actives have a fitted effect of over 55% in size
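Growth rescue measured by 600 nm absorbance after 48 h yeast culture at 30 C with compound. Values normalized between DMSO and an equimolar ferric chloride plus clioquinol control.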
Each line names hits and unclear results; the compound was inactive in the other large screens. The call rests on the fitted dose curve; in most records, active means well fitted curve in the direction sought with a large enough effect; inconclusive means small, poorly fitted or top-dose-only effect, or another doubt; inactive means no such curve, though single readings can be large; an effect the other way counts as inactive or inconclusive.

COc1cc(OC)c(C2CC(=O)N3CN(c4ccccc4)CSC3=C2C#N)cc1OC (configuration not stated)	FUS suppressor inconclusive
CC(C)(C)c1ccc(C2=CC(c3ccccc3F)n3ncnc3N2)cc1 (configuration not stated)	FUS suppressor inconclusive (no result: Mito fusion yeast)
Cc1ccc(-c2ccc(/C=N/NC(N)=S)o2)cc1	TDP43 rescue inconclusive, Abeta yeast res inconclusive
CCc1ccccc1Nc1nc2ccccc2c2nncn12	TDP43 rescue 18µM (no result: aSyn yeast inh, Mito fusion yeast)
CCNc1nc(N2CCCCC2)nc(-n2nnc(C(=O)OCC)c2C)n1	TDP43 rescue 18µM
O=c1cc(C(O)C[N+](=O)[O-])occ1OCc1ccccc1 (configuration not stated)	FUS suppressor 32µM (no result: Mito fusion yeast)
Cn1c(CCNC(=O)c2ccco2)nc2cc(NC(=O)COc3ccc(Cl)cc3)ccc21	none (no result: aSyn yeast inh, Mito fusion yeast)
O=C(CCn1c(=O)c2cccn2c2cccnc21)NCc1ccc(F)cc1	none (no result: aSyn yeast inh, Mito fusion yeast)
CCC(=O)N1c2ccccc2CC1C(=O)NCc1ccccc1Cl (configuration not stated)	none (no result: aSyn yeast inh, Mito fusion yeast)
c1ccc(Nc2nc(NCc3ccco3)nc3nccnc23)cc1	none (no result: FUS suppressor, TDP43 rescue, Mito fusion yeast, Abeta yeast res)
CCCCN(CCCC)C1=C(C(=O)c2ccccc2)N(CC)S(=O)(=O)c2ccccc21	aSyn yeast inh inconclusive, TDP43 rescue inconclusive, Abeta yeast res inconclusive (no result: Mito fusion yeast)
O=C(Nc1ccccc1)c1cc(C2CCCN(C(=O)OCc3ccccc3)C2)on1 (configuration not stated)	TDP43 rescue 35µM (no result: Mito fusion yeast)
CN1CCC(N[C@@H](Cc2ccccc2)C(=O)NCCCc2ccccc2)(C(=O)NCCc2c[nH]c3ccccc23)CC1	none (no result: aSyn yeast inh, TDP43 rescue, Mito fusion yeast, Abeta yeast res)
Cc1cc(C)nc(NC(=O)c2ccc(C)c([N+](=O)[O-])c2)n1	none
COc1nc(NCc2cccnc2)nc(NC2CCCCC2)n1	Mito fusion yeast 13µM
CN1CCN(S(=O)(=O)c2cccc(C(=O)N(Cc3nnc(-c4ccccc4Cl)o3)C3CC3)c2)CC1	none
O=C(Cc1cccs1)N(Cc1ccco1)C1(C(=O)NC2CCCCC2)CCCCC1	none
CCCCC(=O)OC1=C(C(C)=O)N(Cc2ccccc2)S(=O)(=O)c2ccccc21	TDP43 rescue inconclusive (no result: aSyn yeast inh, Mito fusion yeast)
COc1nc(-c2ccccc2)nc(C)c1CC(=O)O	Mito fusion yeast 6.3µM
CCCCCC1CCC(C(=O)NNC(=S)NCC)CC1 (configuration not stated)	none
NC(=S)N/N=C/c1cccc(Br)c1	TDP43 rescue 20µM
Cc1onc(-c2ccc3c(c2)OCO3)c1-c1ccc2[nH]ccc2c1	TDP43 rescue 22µM
O=C(CSc1ncnc2ccccc12)NCC(=O)c1ccccc1	TDP43 rescue 13µM, Abeta yeast res inconclusive
O=C1COc2ccc(C(=O)COC(=O)CNC(=O)c3ccco3)cc2N1	none
CCSc1ccccc1C(=O)N1CCN(c2nc3ccccc3s2)CC1	TDP43 rescue 18µM (no result: aSyn yeast inh, Mito fusion yeast)
Cc1ccc(NC(=O)c2sc3nc(C)nc(N4CCN(c5ccccn5)CC4)c3c2C)c(C)c1	none
Cc1ccc(C(=O)N2CCn3c4c(c5cc(C)ccc53)CCCC42)cc1 (configuration not stated)	FUS suppressor inconclusive (no result: aSyn yeast inh, Mito fusion yeast)
CC1CC1C(=O)OCC(=O)NC(=O)NC12CC3CC(CC(C3)C1)C2 (configuration not stated)	Abeta yeast res 8.9µM
Cc1ccc(C(=O)N/N=C/C=C/c2ccccc2)cc1	none
Cc1ccccc1OCC(=O)Nc1nnc(S(=O)(=O)N2CCCCCC2)s1	none (no result: aSyn yeast inh, Mito fusion yeast)
COc1ccc(CCNc2nc(SCc3ccccc3Cl)nc3ccccc23)cc1OC	none (no result: aSyn yeast inh, Mito fusion yeast)
COc1cc(CNC(=O)C2CC(O)CN2C(=O)Nc2ccccc2)cc(OC)c1OC (configuration not stated)	none (no result: Mito fusion yeast)
O=C(Nc1ccc(Cl)c(Cl)c1)c1cccnc1	TDP43 rescue 18µM
Cc1cc(Nc2ncc(Cl)cc2Cl)n(-c2ccccn2)n1	none
O=C(CN1C(=O)c2ccccc2C1=O)NCC(=O)Nc1ccccc1	none (no result: FUS suppressor, Mito fusion yeast)
Fc1ccccc1N1CCN(c2nc(-c3cccs3)nc3ccccc23)CC1	TDP43 rescue 14µM
Cn1nc(-c2ccccc2F)c2cc(C(=O)Nc3ccc4c(c3)OCCO4)sc21	TDP43 rescue 16µM
C#CCOCCOCCOCCNc1nc(N2CCN(C(=O)CCCCCCCCCCNC(=O)[C@H](CO)n3cc(CCCCCN)nn3)CC2)nc(N2CCN(C(=O)CCCCCCCCCCNC(=O)[C@H](CCCN=C(N)N)n3cc(C[C@@H](C)CC)nn3)CC2)n1	none (no result: aSyn yeast inh, FUS suppressor, TDP43 rescue, Abeta yeast res)
CCCCNc1nc(N(C)c2ccccc2)nc(-n2ccnc2)n1	TDP43 rescue 14µM
CCOc1ncccc1C(=O)Nc1ccc(Cl)cc1	TDP43 rescue 11µM
CC(=O)Nc1ccc(-c2sc(Nc3cccc4ccccc34)n[n+]2-c2ccccc2)cc1	FUS suppressor 32µM
CC(Oc1ccc(Br)cc1)c1nc2c3ccccc3nc(=S)n2[nH]1 (configuration not stated)	FUS suppressor 35.5µM, Abeta yeast res inconclusive
O=C(NC1CC1)C1=C[C@@H](c2csc3ccccc23)C[C@@H](OCc2ccc(CO)cc2)O1	FUS suppressor inconclusive, TDP43 rescue 14µM
C/C(=N\OC(=O)Nc1ccc(Cl)cc1)c1ccc(F)c(F)c1	TDP43 rescue inconclusive
O=C(Nc1nc(-c2ccco2)c(-c2ccco2)s1)C1CCC1	TDP43 rescue 35.5µM, Mito fusion yeast inconclusive
CCOC(=O)C1CCCN(C(=O)c2cc(-c3ccccc3)cs2)CC1 (configuration not stated)	TDP43 rescue 18µM (no result: Mito fusion yeast)
Cc1ccc(-n2cnc3cc(C(=O)NCCC4=CCCCC4)ccc32)c(C)c1	FUS suppressor inconclusive, TDP43 rescue 25µM (no result: aSyn yeast inh, Mito fusion yeast)
O=C(Nc1cc(Cl)cc(Cl)c1)c1ccc(F)c(S(=O)(=O)N2CCCC2)c1	TDP43 rescue 18µM (no result: aSyn yeast inh, Mito fusion yeast)
C=Cc1ccc(Cn2c(C)c(C(=O)NCc3ccc4c(c3)OCO4)sc2=O)cc1	TDP43 rescue 22µM, Abeta yeast res inconclusive (no result: Mito fusion yeast)
CCn1c(=O)c(-c2ccccc2)c(O)c2ccccc21	TDP43 rescue inconclusive
NNc1nc(-c2ccccc2Cl)c2cc(Br)ccc2n1	TDP43 rescue 16µM
COc1ccccc1NC(=O)CSc1nnc(C2CCCCC2)o1	TDP43 rescue 18µM, Abeta yeast res inconclusive
CC(C)(C)C(=O)NC(=S)NNC(=O)c1ccc(Cl)cc1Cl	aSyn yeast inh 5µM
NC(=S)N/N=C/c1ccc(-c2ccc(Cl)c(Cl)c2)o1	TDP43 rescue 20µM
CCCc1c(C(=O)N/N=C(\C)c2ccc(CC(C)C)cc2)nnn1-c1nonc1N	aSyn yeast inh inconclusive (no result: Mito fusion yeast)
CCOc1ccc(NC(=O)COC(=O)CC2CC3CCC2C3)cc1 (configuration not stated)	none (no result: Mito fusion yeast)
CC(=O)Nc1cccc(/C(C)=N/NC(=S)NC(C)C)c1	none
CCOC(=O)C1CCCN(C(=O)c2cc3c(=O)n(C)c4ccccc4c3s2)C1 (configuration not stated)	TDP43 rescue 20µM (no result: aSyn yeast inh, Mito fusion yeast)
Nc1nc2ccc(Oc3ccccc3)cc2s1	TDP43 rescue 11µM (no result: FUS suppressor)
COc1ccc(C(=O)Nc2cccc(-c3nnc(-c4ccco4)o3)c2)cc1	TDP43 rescue 16µM
CCCn1cc(CN2CCC(n3nccc3NC(=O)c3ccccc3)CC2)c(C)n1	none
Cc1cccc(OCc2nc(C#N)c(NCc3ccc4c(c3)OCO4)o2)c1	TDP43 rescue inconclusive, Mito fusion yeast 7.1µM
COc1ccc(C)cc1NS(=O)(=O)c1ccc(Cl)nc1	none
N/C(=N\OC(=O)c1cc([N+](=O)[O-])ccc1Cl)c1cccnc1	TDP43 rescue 13µM
